# Assay results published in the supplement of paper PMC8728848.
# Shown is part of a subset that was picked to be rich in the strongest signals.
# B1: MPA (Maclura pomifera), P18674 (protein)
# chain: GVTFDDGAYTGIREINFEYNSETAIGGLRVTYDLNGMPFVAEDHKSFITGFKPVKISLEFPSEYIVEVSGYVGKVEGYTVIRSLTFKTNKQTYGPYGVTNGTPFSLPIENGLIVGFKGSIGYWLDYFSIYLSL
# Assays:
# Test in all cases: glycan array binding signal (z-score within array); higher = stronger binding
# Conditions in all cases: glycan notation: IUPAC condensed, linker removed
# [1] = biological target: Fuc(a1-2)Gal(b1-4)GlcNAc(b1-3)[Fuc(a1-2)Gal(b1-4)GlcNAc(b1-6)]GalNAc
# Method in brief: (§1)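 Glycan array data were curated from 3228 arrays in the Consortium for Functional Glycomics database and kept only where the protein sequence was available. Glycan names were converted to IUPAC-condensed notation, and columns mapping to the same glycan were averaged. The binding signal is a within-array Z-score, averaged across arrays of the same protein sequence at different concentrations or buffers and across linkers. Negative Z-scores can be read as non-binding.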
# [2] = biological target: Fuc(a1-2)Gal6S(b1-3)GlcNAc
# Method in brief: as §1
# [3] = biological target: Fuc(a1-2)[GalNAc(a1-3)]Gal(b1-3)GlcNAc(b1-2)Man(a1-3)[Fuc(a1-2)[GalNAc(a1-3)]Gal(b1-3)GlcNAc(b1-2)Man(a1-6)]Man(b1-4)GlcNAc(b1-4)[Fuc(a1-6)]GlcNAc
# Method in brief: as §1
# [4] = biological target: Fuc(a1-2)[GalNAc(a1-3)]Gal(b1-4)GlcNAc
# Method in brief: as §1
# [5] = biological target: Fuc(a1-3)GlcNAc
# Method in brief: as §1
# [6] = biological target: Fuc(a1-3)[Gal(b1-4)]GlcNAc(b1-3)Gal(b1-4)[Fuc(a1-3)]GlcNAc
# Method in brief: as §1
# [7] = biological target: Fuc(a1-3)[Gal(b1-4)]GlcNAc6S
# Method in brief: as §1
# [8] = biological target: Gal(a1-3)[Gal(a1-4)]Gal(b1-4)GlcNAc
# Method in brief: as §1
# [9] = biological target: Gal(b1-3)Gal
# Method in brief: as §1
# [10] = biological target: Gal(b1-3)GlcNAc
# Method in brief: as §1
# [11] = biological target: Gal(b1-3)GlcNAc(b1-2)Man(a1-3)[Gal(b1-3)GlcNAc(b1-2)Man(a1-6)]Man(b1-4)GlcNAc(b1-4)[Fuc(a1-6)]GlcNAc
# Method in brief: as §1
# [12] = biological target: Gal(b1-3)GlcNAc(b1-3)Gal(b1-4)Glc
# Method in brief: as §1
# [13] = biological target: Gal(b1-3)GlcNAc(b1-6)GalNAc
# Method in brief: as §1
# [14] = biological target: Gal(b1-3)GlcNAc(b1-6)[Gal(b1-3)]GalNAc
# Method in brief: as §1
# [15] = biological target: Gal(b1-3)[GlcNAc(b1-6)]GalNAc
# Method in brief: as §1
# [16] = biological target: Gal(b1-4)GlcNAc(b1-2)Man(a1-3)[Gal(b1-4)GlcNAc(b1-2)Man(a1-6)][GlcNAc(b1-4)]Man(b1-4)GlcNAc(b1-4)[Fuc(a1-6)]GlcNAc
# Method in brief: as §1
# [17] = biological target: Gal(b1-4)GlcNAc(b1-2)[Gal(b1-4)GlcNAc(b1-4)]Man(a1-3)[Gal(b1-4)GlcNAc(b1-2)Man(a1-6)]Man(b1-4)GlcNAc(b1-4)GlcNAc
# Method in brief: as §1
# [18] = biological target: Gal(b1-4)GlcNAc(b1-3)Gal(b1-4)GlcNAc(b1-2)Man(a1-3)[Gal(b1-4)GlcNAc(b1-3)Gal(b1-4)GlcNAc(b1-2)Man(a1-6)]Man(b1-4)GlcNAc(b1-4)GlcNAc
# Method in brief: as §1
# [19] = biological target: Gal(b1-4)GlcNAc(b1-3)Gal(b1-4)GlcNAc(b1-3)Gal(b1-4)GlcNAc(b1-2)Man(a1-3)[Gal(b1-4)GlcNAc(b1-3)Gal(b1-4)GlcNAc(b1-3)Gal(b1-4)GlcNAc(b1-2)Man(a1-6)]Man(b1-4)GlcNAc(b1-4)GlcNAc
# Method in brief: as §1
# [20] = biological target: Gal(b1-4)GlcNAc(b1-3)Gal(b1-4)GlcNAc(b1-3)Gal(b1-4)GlcNAc(b1-2)[Gal(b1-4)GlcNAc(b1-3)Gal(b1-4)GlcNAc(b1-3)Gal(b1-4)GlcNAc(b1-6)]Man(a1-6)[Gal(b1-4)GlcNAc(b1-3)Gal(b1-4)GlcNAc(b1-3)Gal(b1-4)GlcNAc(b1-2)Man(a1-3)]Man(b1-4)GlcNAc(b1-4)[Fuc(a1-6)]GlcNAc
# Method in brief: as §1
# [21] = biological target: Gal(b1-4)GlcNAc(b1-3)Gal(b1-4)GlcNAc(b1-3)Gal(b1-4)GlcNAc(b1-3)Gal(b1-4)GlcNAc(b1-2)Man(a1-3)[Gal(b1-4)GlcNAc(b1-3)Gal(b1-4)GlcNAc(b1-3)Gal(b1-4)GlcNAc(b1-3)Gal(b1-4)GlcNAc(b1-2)Man(a1-6)]Man(b1-4)GlcNAc(b1-4)[Fuc(a1-6)]GlcNAc
# Method in brief: as §1
# [22] = biological target: Gal(b1-4)GlcNAc(b1-3)Gal(b1-4)GlcNAc(b1-3)[Gal(b1-4)GlcNAc(b1-3)Gal(b1-4)GlcNAc(b1-6)]GalNAc
# Method in brief: as §1
# [23] = biological target: Gal(b1-4)GlcNAc(b1-3)Gal(b1-4)GlcNAc(b1-6)[Gal(b1-3)]GalNAc
# Method in brief: as §1
# [24] = biological target: Gal(b1-4)GlcNAc(b1-3)[GlcNAc(b1-6)]Gal(b1-4)GlcNAc
# Method in brief: as §1
# [25] = biological target: Gal3S(b1-4)[Fuc(a1-3)]GlcNAc6S
# Method in brief: as §1
# [26] = biological target: Gal6P(b1-4)GlcNAc
# Method in brief: as §1
# [27] = biological target: GlcA3S(b1-3)Gal(b1-4)GlcNAc(b1-2)Man
# Method in brief: as §1
# [28] = biological target: GlcNAc(a1-4)Gal(b1-4)GlcNAc(b1-3)Gal(b1-4)[Fuc(a1-3)]GlcNAc(b1-3)Gal(b1-4)[Fuc(a1-3)]GlcNAc
# Method in brief: as §1
# [29] = biological target: GlcNAc(b1-3)Gal(b1-4)GlcNAc(b1-2)[GlcNAc(b1-3)Gal(b1-4)GlcNAc(b1-6)]Man(a1-6)[GlcNAc(b1-3)Gal(b1-4)GlcNAc(b1-2)Man(a1-3)]Man(b1-4)GlcNAc(b1-4)GlcNAc
# Method in brief: as §1
# [30] = biological target: GlcNAc(b1-3)Gal(b1-4)GlcNAc(b1-3)Gal(b1-4)GlcNAc
# Method in brief: as §1
binder,measurement,setting,value
B1,glycan array binding signal (z-score),[1],-0.236
same,glycan array binding signal (z-score),[2],-0.247
same,glycan array binding signal (z-score),[3],-0.363
same,glycan array binding signal (z-score),[4],-0.227
same,glycan array binding signal (z-score),[5],-0.164
same,glycan array binding signal (z-score),[6],-0.148
same,glycan array binding signal (z-score),[7],0.042
same,glycan array binding signal (z-score),[8],-0.119
same,glycan array binding signal (z-score),[9],-0.079
same,glycan array binding signal (z-score),[10],-0.201
same,glycan array binding signal (z-score),[11],-0.074
same,glycan array binding signal (z-score),[12],-0.157
same,glycan array binding signal (z-score),[13],-0.363
same,glycan array binding signal (z-score),[14],-0.291
same,glycan array binding signal (z-score),[15],-0.112
same,glycan array binding signal (z-score),[16],-0.26
same,glycan array binding signal (z-score),[17],-0.046
same,glycan array binding signal (z-score),[18],3.21
same,glycan array binding signal (z-score),[19],8.11
same,glycan array binding signal (z-score),[20],2.44
same,glycan array binding signal (z-score),[21],4.26
same,glycan array binding signal (z-score),[22],4
same,glycan array binding signal (z-score),[23],2.93
same,glycan array binding signal (z-score),[24],-0.172
same,glycan array binding signal (z-score),[25],-0.226
same,glycan array binding signal (z-score),[26],-0.561
same,glycan array binding signal (z-score),[27],-0.571
same,glycan array binding signal (z-score),[28],-0.148
same,glycan array binding signal (z-score),[29],5.1
same,glycan array binding signal (z-score),[30],-0.233
